# Active and inactive are the calls of the source.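 The calls were made as follows, unless noted: active = inhibition above 20% together with a positive visual image hit; inconclusive = visual image hit but inhibition not above 20%; inactive = no visual image hit.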
# Tests used:
# [1] = inhibitors of TNFa-induced NFkB p65 translocation, primary screen, imaging, HUVEC, MLSMR starter and 10KST1 sets (AID 438); settings: HUVEC TNFa-induced p65 nuclear translocation; cell count: measured here: nuclei count (cytotoxicity indicator), at 2.08 µM; inhibition: at 2 µM, stronger effect = higher value, 0% TNFa-plus-vehicle, 100% no-TNFa wells;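 also: compound added about 3h40 before a 20 min TNFalpha stimulation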;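 as to inhibition: signal is the nuclear over cytoplasmic p65 intensity ratio per well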
# [2] = reduction of polyQ htt aggregates in cells – imaging, exon1htt(103Q)mCFP cells, high-content imaging, primary screen (AID 483;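 active = visual image review flags a hit and inhibition of aggregation exceeds 20%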;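 also: compound exposure lasted 3 days before fixation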;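 as to nuclei count: percent of the per-plate median nuclei count of sample wells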); settings: exon1htt(103Q)mCFP cell line, aggregate imaging, at 2 µM; inhibition of aggregation: stronger effect = higher value; nuclei count: measured here: cell count, toxicity
# [3] = endothelial E-selectin expression blockers – imaging, HUVEC, immunofluorescence, MLSMR starter and 10KST1 sets, primary screen (AID 487;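 active = visually confirmed hit in the image check and inhibition above 20%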;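 as to inhibition: signal is fraction of cell area covered by stained E-selectin grains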;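 as to nuclei count: 100% = median nuclei count of all wells on the same plate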); settings: HUVEC TNFalpha-induced E-selectin immunofluorescence imaging, at 2 µM; inhibition: stronger effect = higher value; nuclei count: measured here: cell number, toxicity
# [4] = target: Voltage-gated potassium channel subunit beta-2 (Rattus norvegicus) (UniProt P62483); assay: inhibitors of rat Kvbeta2 reductase activity – biochemical, NADPH fluorescence, primary screen (AID 622;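 active = fluorescence slope higher than the sample average by over 3 SD, cut at about -0.22 in these data, passing the limit was not always enough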;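 also: slope of raw intensity against log time taken from 70 to 1610 s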); settings: recombinant KvBeta, 4-cyanobenzaldehyde reduction, at 10 µM, stronger effect = higher value
# [5] = target: Voltage-gated potassium channel subunit beta-2 (Rattus norvegicus) (UniProt P62483); assay: enhancers of rat Kvbeta2 NADPH turnover – biochemical, NADPH fluorescence, primary screen (AID 623;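 active = NADPH fluorescence slope more negative than the mean of all samples by about 3 SD, 99.7% confidence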;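 also: fluorescence intensity change per second fitted from 20 to 320 s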); settings: Recombinant KvBeta, NADPH fluorescence decrease slope, 10 min; at 10 µM; stronger effect = lower value
# [6] = target: Alpha-2C adrenergic receptor (Homo sapiens) (UniProt P18825); assay: compounds altering alpha2C-coupled GIRK flux – cell-based, HEK293 alpha2C/GIRK1/2, thallium flux, primary screen (AID 624;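 active = fluorescence slope after compound addition differing from the mean of all screened samples at 99.7% confidence, in either direction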;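 also: slope of fluorescence ratio to pre-addition baseline per second over 15 to 24 s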); settings: thallium flux BTC fluorescence, at 10 µM, actives lie on both sides
# [7] = blockers of RIG-like receptor reporter activation – cell-based, Sendai virus stimulus, luciferase, 10K MLSCN set, TLR/RLR signaling modifier project, primary screen (AID 602276;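 active = inhibition at or above 50% at 10 µM; inactive = inhibition below 50%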;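 also: firefly luciferase from ISG56 promoter only with Renilla not read in this screen; 0% = Sendai virus plus DMSO and 100% = medium plus DMSO without virus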); settings: HEK293 RL24 IRF3 luciferase reporter, at 10 µM, stronger effect = higher value
# [8] = TLR3 IRF3 reporter activation blockers – cell-based, poly I:C stimulus, luciferase, 10K MLSCN set, primary screen (AID 602277;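 active = inhibition of the reporter signal at or above 50%; inactive = inhibition below 50%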); settings: HEK293-TLR3 RL24 IRF3 luciferase reporter, at 10 µM, stronger effect = higher value
# Chain of Voltage-gated potassium channel subunit beta-2 (Rattus norvegicus) (P62483 whole entry, looked up): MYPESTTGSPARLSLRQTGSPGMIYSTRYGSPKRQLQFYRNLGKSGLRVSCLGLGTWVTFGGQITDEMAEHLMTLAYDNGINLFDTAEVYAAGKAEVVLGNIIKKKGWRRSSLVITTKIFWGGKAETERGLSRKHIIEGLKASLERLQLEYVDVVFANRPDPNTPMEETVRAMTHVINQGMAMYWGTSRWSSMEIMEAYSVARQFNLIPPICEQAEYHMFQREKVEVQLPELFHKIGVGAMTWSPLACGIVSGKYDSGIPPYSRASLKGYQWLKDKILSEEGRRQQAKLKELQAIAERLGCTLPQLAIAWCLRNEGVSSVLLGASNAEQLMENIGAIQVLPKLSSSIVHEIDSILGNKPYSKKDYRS
# Chain of Alpha-2C adrenergic receptor (Homo sapiens) (P18825 whole entry, looked up): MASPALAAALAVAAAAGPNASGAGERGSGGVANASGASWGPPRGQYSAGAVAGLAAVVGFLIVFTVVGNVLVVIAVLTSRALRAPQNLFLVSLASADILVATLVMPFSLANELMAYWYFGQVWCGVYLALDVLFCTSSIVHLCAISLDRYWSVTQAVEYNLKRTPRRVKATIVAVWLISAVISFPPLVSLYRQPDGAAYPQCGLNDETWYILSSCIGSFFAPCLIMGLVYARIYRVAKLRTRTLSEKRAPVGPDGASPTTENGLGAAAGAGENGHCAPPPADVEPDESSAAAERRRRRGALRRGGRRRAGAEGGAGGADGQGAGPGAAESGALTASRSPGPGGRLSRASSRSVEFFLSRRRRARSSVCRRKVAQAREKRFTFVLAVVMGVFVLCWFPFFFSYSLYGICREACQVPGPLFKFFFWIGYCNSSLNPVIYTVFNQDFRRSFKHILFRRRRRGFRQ
Structure (SMILES),cell count [1],inhibition [1],inhibition of aggregation [2],nuclei count [2],inhibition [3],nuclei count [3],fluorescence slope [4],NADPH fluorescence slope [5],slope [6],inhibition [7],inhibition [8]
O=S(=O)(c1cccc(-c2nnco2)c1)N1CCCC1,453,0.5% (inactive),-4.5% (inactive),95.9%,0.2% (inactive),108%,-0.519 (inactive),-4.3e-05 (inactive),0.00457 (inactive),8.27% (inactive),13.9% (inactive)
CN1C(=O)CCC1(O)c1ccccc1 (stereo not given),565,-9.2% (inactive),18.6% (inactive),54.1%,-51.3% (inactive),103%,-0.392 (inactive),1.8e-06 (inactive),0.00341 (inactive),11.4% (inactive),38.2% (inactive)
CC1CCc2nn(CC(=O)NCCCN3CCOCC3)cc2C1 (stereo not given),608,10.3% (inactive),-17.8% (inactive),125%,28.4% (inactive),107%,-0.578 (inactive),-1.9e-05 (inactive),0.0058 (inactive),8.95% (inactive),36.3% (inactive)
Cc1nc2cc(C(=O)O)ccc2n1-c1ccc(F)cc1F,672,-1.5% (inactive),-2.2% (inactive),99.5%,-12.5% (inactive),116%,-0.527 (inactive),-4.1e-05 (inactive),0.00687 (inactive),4.77% (inactive),27.2% (inactive)
CC(NC(=O)COc1ccccc1)C(=O)NC1=NCCS1 (stereo not given),356,2% (inactive),8.1% (inactive),104%,-85.5% (inactive),128%,-0.35 (inactive),-2.2e-05 (inactive),0.00548 (inactive),14.4% (inactive),20.3% (inactive)
Cc1cc(=O)n(C)c(=O)n1CCCCCN1CCCC1,655,2.2% (inactive),-3.3% (inactive),106%,-52% (inactive),102%,-0.51 (inactive),-1.1e-05 (inactive),0.00473 (inactive),19.1% (inactive),25.3% (inactive)
Cc1ccc(-c2noc(CN3CCN(c4ccccc4F)CC3)n2)cc1,468,-2.6% (inactive),-0.3% (inactive),84.1%,-30.6% (inactive),101%,-0.556 (inactive),-3.7e-05 (inactive),0.00746 (inactive),14.7% (inactive),39% (inactive)
Cc1ccc2cc(CCNC(=O)C(C)C)c(=O)[nH]c2c1C,640,1.9% (inactive),8.6% (inactive),57.4%,-60.4% (inactive),125%,-0.57 (inactive),-2.3e-05 (inactive),0.00565 (inactive),-6.46% (inactive),-5.17% (inactive)
CCC(Sc1ncccc1C(=O)O)C(=O)N1CCCC1 (stereo not given),597,10% (inactive),32.9% (inactive),93.4%,5% (inactive),116%,-0.372 (inactive),-4.6e-05 (inactive),0.00559 (inactive),5.91% (inactive),15.4% (inactive)
COc1ccc(S(=O)(=O)NCC(c2cccnc2)N2CCN(c3ccc(F)cc3)CC2)cc1C (stereo not given),234,-19.1% (inactive),-4.9% (inactive),56.8%,19.6% (inactive),87.7%,-0.447 (inactive),1.7e-05 (inactive),0.00574 (inactive),13.6% (inactive),27.2% (inactive)
CC1(C)CC(=O)N(CC(=O)NCc2ccccc2)c2ccccc2S1(=O)=O,807,-1.7% (inactive),-7.8% (inactive),123%,-20% (inactive),120%,-0.602 (inactive),1.2e-05 (inactive),0.00666 (inactive),12.3% (inactive),20.7% (inactive)
CCCCn1c(CN2CCN(c3ccccc3)CC2)nc2c1c(=O)n(C)c(=O)n2C,702,-11.5% (inactive),-3.7% (inactive),90.6%,-17.7% (inactive),117%,-0.542 (inactive),-4.7e-05 (inactive),0.00817 (inactive),1.46% (inactive),-8.66% (inactive)
CCOc1ccc(CNC(=O)C2CCCN(S(C)(=O)=O)C2)cc1OC (stereo not given),664,-7.1% (inactive),11.9% (inactive),84%,-95.3% (inactive),136%,-0.356 (inactive),-1.3e-05 (inactive),0.00564 (inactive),9.09% (inactive),12% (inactive)
COc1ccc(-c2noc(CN(C(=O)C(C)(C)C)C(C)C)n2)cc1,420,5% (inactive),10.8% (inactive),93%,-73% (inactive),117%,-0.43 (inactive),-5.1e-05 (inactive),0.00416 (inactive),-16.3% (inactive),-34% (inactive)
Cc1oc(-c2ccccc2Cl)nc1CSCC(=O)N1CCCC1,319,9.3% (inactive),19.4% (inactive),91.6%,62.6% (active),102%,-0.572 (inactive),5.9e-06 (inactive),0.00514 (inactive),-10.3% (inactive),8.17% (inactive)
Cc1nn(C)c(C)c1NC(=O)CSc1nc(Cc2ccccc2)nc2c1cnn2-c1ccccc1,360,-0.5% (inactive),-17.9% (inactive),105%,-127% (inactive),121%,-0.491 (inactive),-6.6e-05 (inactive),0.00793 (inactive),12% (inactive),3.8% (inactive)
CC(CC(=O)NC1CCSC1=O)c1ccccc1 (stereo not given),396,-4.2% (inactive),8.2% (inactive),102%,-43.3% (inactive),124%,-0.452 (inactive),3.8e-05 (inactive),0.00567 (inactive),-7.84% (inactive),17% (inactive)
[O-][n+]1c2ccc3nonc3c2nn1-c1ccccc1Cl,340,8.5% (inactive),-11.3% (inactive),111%,-21.9% (inactive),118%,-0.507 (inactive),-5.7e-05 (inactive),0.0043 (inactive),0.797% (inactive),-2.81% (inactive)
CC(C)(O)C#Cc1ccc(C(=O)N2CCN(C(=O)c3ccco3)CC2)cc1,547,-7.8% (inactive),-25.3% (inactive),121%,45.3% (inactive),133%,-0.51 (inactive),-3.3e-05 (inactive),0.00463 (inactive),16.5% (inactive),13.5% (inactive)
COc1cccc(-c2nc(CS(=O)CC(=O)NCCCOC(C)C)c(C)o2)c1 (stereo not given),193,-13% (inactive),5.9% (inactive),119%,-27.1% (inactive),95.8%,-0.486 (inactive),-9.9e-06 (inactive),0.00479 (inactive),11.4% (inactive),7.08% (inactive)
